Sampled rows, rich in hits. Any-hit rate of the full collection: about 1.8%.
L3MBTL1 inh: qHTS Assay for the Inhibitors of L3MBTL1; 230,000 tested, 0.66% active; Lethal(3)malignant brain tumor-like protein 1 (Homo sapiens), Q9Y468; AlphaScreen L3MBTL1–H3K9me1 peptide binding; Potency, µM (series often up to 57.1 µM), actives largely listed as inhibitors; also: nearly all actives have a fitted effect of over 60% in size
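AlphaScreen assay: L3MBTL1 (50 nM final) was preincubated 30 min at room temperature with biotinylated H3(1-15)K9me1 peptide (75 nM final), then 30 min with library compounds; streptavidin donor and nickel chelate acceptor beads (10 ug/mL final) added, 30 min dark.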
HTT aggregate: qHTS Multiplex Assay to Identify Dual Action Probes in a Cell Model of Huntington: Aggregate Formation (GFP); 220,000 tested, 1.1% active; PC12 HttQ103-GFP aggregates, Acumen cytometry, 40 h; Potency, µM (series often up to 46.1 µM), hits mostly inhibitors; also: nearly all actives have a fitted effect of over 60% in size
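PC12 cells stably carrying ecdysone-inducible HTT exon 1 Q103–GFP were induced with tebufenozide (100 nM final) and treated with library compounds in titration. GFP aggregates in lysates were counted by laser scanning cytometry.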
HTT ATP protect: qHTS Multiplex Assay to Identify Dual Action Probes in a Cell Model of Huntington: Cytoprotection (ATP) | 230,000 tested, 0.14% active | PC12 HTT-Q103 induced, cytoprotection, ATP luminescence, 40 h | Potency, µM (top dose mostly 56.4 µM), most hits filed as activators; also: nearly all actives have a fitted effect of over 45% in size
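Readout: ATPlite luminescence (ATP level). Model: stable PC12, inducible Htt exon1 Q103-GFP. Inducer: tebufenozide, 100 nM final. Compounds: dose series. No G418 in medium.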
KDM4E inh: qHTS Assay for Inhibitors of Human Jumonji Domain Containing 2E (JMJD2E); JMJD2E catalytic domain, FDH-coupled NADH fluorescence (FDH is formaldehyde dehydrogenase); Potency, µM (series often up to 57.1 µM), usual class: inhibitors; 230,000 tested, 1.6% active; AID 2147, 2009; active = well fitted inhibition curve with a large enough effect, not every such curve was filed as active; inconclusive = small, poorly fitted or top-dose-only effect, or another doubt; inactive = no such curve, though single readings can be large or run the other way; also: nearly all actives have a fitted effect of over 50% in size
Target sequence (B2RXH2 1-337 limits assumed): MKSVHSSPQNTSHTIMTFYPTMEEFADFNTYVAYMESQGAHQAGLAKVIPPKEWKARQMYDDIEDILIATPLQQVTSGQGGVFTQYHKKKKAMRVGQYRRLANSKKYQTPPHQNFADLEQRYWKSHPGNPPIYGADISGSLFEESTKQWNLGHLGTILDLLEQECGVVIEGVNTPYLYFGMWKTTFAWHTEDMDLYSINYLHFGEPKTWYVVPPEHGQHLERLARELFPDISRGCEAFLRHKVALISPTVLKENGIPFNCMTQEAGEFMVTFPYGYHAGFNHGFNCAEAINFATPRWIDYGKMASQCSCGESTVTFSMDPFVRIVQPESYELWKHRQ
Hits are given with their value; n = inactive; u = inconclusive; x = no result given; ! = not active in a repeat; [ ] = remark or other dose. Unless noted, calls follow the shape of the dose curve; as a rule, active = well fitted curve in the direction sought with a large enough effect; inconclusive = small, poorly fitted or top-dose-only effect, or another doubt; inactive = no such curve, though single readings can be large; an effect the other way counts as inactive or inconclusive.

SMILES	L3MBTL1 inh	HTT aggregate	HTT ATP protect	KDM4E inh
COC(=O)C1=C(C)NC(=O)/C1=C\c1cc(C)n(-c2cccc(C)c2)c1C	x	n	n	n
O=C(CN1CCCCCC1)NCc1ccccc1	n	n	n[10 µM]	n
C[C@@H](N)CCCP(=O)(O)O	x	x	n	x
C[C@@](Cc1ccccc1)(C(=O)O)N1C(=O)c2ccc(C(=O)O)cc2C1=O	n	x	x	x
Cc1nn(Cc2ccc(Cl)cc2Cl)c(C)c1NC(=O)NC12CC3CC(CC(C3)C1)C2	x	25µM	n	n
CC(C)C[C@@H](CC(=O)N[C@@H](CCCN)CC(=O)N[C@@H]1CCCC[C@H]1C(=O)N[C@H](CC(=O)N[C@@H](CCC(=O)O)CC(=O)O)CC(C)C)NC(=O)[C@@H]1CCCC[C@H]1N	x	x	n[1.9 µM]	n
CCOc1ccc(/C=C/C(=O)c2cc(Br)ccc(=O)c2O)cc1	n	u	x	32µM
Cc1cc(-c2ccccc2)nc(N/N=C/c2ccc([N+](=O)[O-])cc2)n1	n	0.028µM	x	n
Oc1ccc(N=Nc2n[nH]c(-c3ccc(Cl)cc3)n2)cc1	n	18µM	n	n
CC(=O)N=Cc1c(C)c(C#N)c(=O)n(C)c1O	x	n	n	u
N[C@@H](C(=O)O)[C@H](O)C(=O)O	x	x	n[1.9 µM]	x
C=CCSC(=C(C#N)C#N)c1cc2c([nH]1)CCCC2	x	u	11µM	n
O=C(c1ccco1)N1CCC2(CC1)CCN(c1ccccn1)CC2	x	x	n	x
CN(C)C(=O)c1ccc(-c2cc(NCc3ccccc3)ncn2)cc1	x	x	n	x
COc1ccc(C(=O)/C=C2\Sc3ccccc3N2C)cc1	n	n[9.22 µM]	n[10 µM]	u
CN(C)CCCNC(=O)/C(=C\c1ccc(-c2cccc([N+](=O)[O-])c2)o1)NC(=O)c1ccccc1	n	x	x	n
O=C(CNC(=O)c1cccs1)N/N=C/c1ccc(O)cc1O	x	n	u	3.2µM
Cc1ccc(OCC(=O)N2CC(C)OC(C)C2)c([N+](=O)[O-])n1 (stereo not drawn)	n	n	0.05µM	n
CC(=O)c1cc(O)c2ccccc2c1O	n	n[9.22 µM]	n[10 µM]	14µM
Cc1ccc(C(=O)N/C(=C\c2ccc(-c3ccc(Br)cc3)o2)C(=O)NCCCN(C)C)cc1	n	u	n[10 µM]	u
CCCCCCCCCCCCCCCC(=O)OCC(COP(=O)(O)O)OC(=O)CCCCCCCCCCCCCCC (stereo not drawn)	x	x	u	n
CCN(CC)Cc1c(O)ccc2c([N+](=O)[O-])c(C)n(-c3ccc(OC)cc3)c12	n	5µM	n[10 µM]	n
Cc1nc([N+](=O)[O-])c(Br)n1Cc1ccc(Cl)c(Cl)c1	x	8.9µM	n[10 µM]	n
Cc1noc(C)c1-c1cncnc1N1CCN(C)CC1	x	x	n	x
COc1ccc(CN2C=C3C(=O)C(C)(OC(=O)CCc4ccccc4)C(=O)C=C3C=C2c2ccc(C#N)cc2)cc1 (stereo not drawn)	x	n[9.22 µM]	n[10 µM]	u
SMILES	L3MBTL1 inh	HTT aggregate	HTT ATP protect	KDM4E inh
COC/C=C/C1=CC2=CC(=O)C(C)(OC(=O)CCc3ccccc3)C(=O)C2=CO1 (stereo not drawn)	x	x	n	n
CCC(=O)N1CCN(c2nc3ccccc3s2)CC1	x	n	n	n
CC(C)(C(O)c1ccc([N+](=O)[O-])cc1)[N+](=O)[O-] (stereo not drawn)	x	x	n	u
O=C(c1cc2sccc2n1Cc1ccccc1)N1CCN(c2nc3ccccc3s2)CC1	n	7.94µM	n	n
CC1(N)CCC(C(C)(C)N)CC1 (stereo not drawn)	x	x	n	x
CC(=NCC(=O)O)c1ccccc1	x	x	n[10 µM]	x
Cc1ccc(-c2nn(-c3ccccc3)cc2/C=N/NC(=O)c2ccc(Br)o2)cc1	n	7.1µM	n	u
CCOC(=O)c1nnc(-c2ccc(C)cc2)nc1Oc1ccc(Cl)cc1Cl	n	n	n	n
CCOC(=O)N/N=C1/C[C@@H](O)[C@@H](O)[C@@H]2[C@@H]3C(=O)N(Cc4ccccc4)C(=O)[C@H]3CC[C@H]12	x	x	n[10 µM]	x
CC1CCN(CC(=O)Nc2ccc(S(=O)(=O)N3CCCCC3)cc2)CC1	n	x	x	x
CSc1ccc(/C=N/N2CCN(Cc3ccccc3)CC2)cc1	n	n[9.22 µM]	n[10 µM]	11µM
O=C(c1cc(COc2c(F)cccc2F)on1)N1CCC(c2ccncc2)CC1	n	20µM	n	n
COC(=O)CCCC1=CC2=CC(=O)C(C)(OC(=O)c3cccs3)C(=O)C2=CN1CCc1c[nH]c2ccccc12 (stereo not drawn)	x	n[9.22 µM]	n[10 µM]	5.62µM!
CCCNCc1cc(Br)ccc1OCC(=O)NCCc1ccccc1	n	n	x	n
COc1ccc(-c2cnc(N)nc2-c2ccc(OC)cc2O)cc1	n	11µM	u	n
CC(C)=CCC/C(C)=C/CO/N=C1/C[C@@H](O)[C@@H](O)[C@@H]2[C@@H]3C(=O)N(c4cccc(Oc5ccccc5)c4)C(=O)[C@H]3CC[C@H]12	x	x	n[10 µM]	x
CCOc1ccccc1C(=O)N1c2ccccc2Sc2ccccc21	x	16µM	u	n
O=S(=O)(c1ccccc1)n1ccc2ccccc21	n	11µM	n	n
Cc1cc(O)c2c(c1O)C(=O)[C@]13C(=C2O)C(=O)[C@@H]2[C@@H](O)[C@H]1[C@@H]1[C@H](O)[C@H]3C(=O)C3=C(O)c4c(O)cc(C)c(O)c4C(=O)[C@]312	4.5µM	x	x	x
COC(=O)[C@H]1[C@@H]2C[C@H]3c4[nH]c5ccccc5c4CCN3C[C@@H]2CC[C@@H]1O	x	x	n	x
CC(=O)c1ccc(C2C=CC(Oc3ccc(F)cc3C)C(CO)O2)cc1 (stereo not drawn)	x	x	n[10 µM]	x
CNC1=CN=C(c2ccccc2)c2cc(Cl)ccc2N1	x	x	n	x
CCCCOP(=O)(c1ccc(N(C)C)cc1)C(O)c1ccncc1 (stereo not drawn)	n	n	n	22µM
O=C(C#Cc1ccccc1)c1cccc([N+](=O)[O-])c1	x	12.6µM	n	n
O=C1C=C(NCc2ccccc2)c2ccccc2C1=O	22µM	n[9.22 µM]	n[10 µM]	u
CCCCN1C=CC(=C2N=c3cccc([N+](=O)[O-])c3=N2)C=C1	n	0.89µM	n[10 µM]	n
C/C(=N\NC(=O)c1ccc(NS(=O)(=O)c2cccs2)cc1)c1ccc(O)cc1O	n	n[9.22 µM]	n[10 µM]	13µM

Screening results: PubChem, National Center for Advancing Translational Sciences (NCATS)
